Records with an inconclusive call do not appear. The source made the active and inactive calls. Unless noted, the call rests on the fitted dose curve; in most records, active means well fitted curve in the direction sought with a large enough effect in the repeat runs; inconclusive means weak or mixed curves; inactive means no such curve, though single readings can be large; an effect the other way counts as inactive or inconclusive.
How the values were obtained:
[1] = qHTS assay to identify small molecule antagonists of the estrogen related receptor (ERR) signaling pathway from Tox21 library - cell viability counter screen (AID 1224834); further: nearly all actives have a fitted effect of over 30% in size
Method in brief: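 Compounds in DMSO were pinned onto ERR cells that had been incubated for 6 h, and the plates were held at 37 C for 17.5 h. CellTiter-Fluor reagent was then added and fluorescence was measured after 30 min.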

[2] = target: Luciferin 4-monooxygenase (Photinus pyralis) (UniProt P08659); test: qHTS assay to identify small molecule inhibitors of firefly luciferase (AID 1224835); further: nearly all actives have a fitted effect of over 25% in size
Sequence of Luciferin 4-monooxygenase (Photinus pyralis) (P08659 whole entry, looked up): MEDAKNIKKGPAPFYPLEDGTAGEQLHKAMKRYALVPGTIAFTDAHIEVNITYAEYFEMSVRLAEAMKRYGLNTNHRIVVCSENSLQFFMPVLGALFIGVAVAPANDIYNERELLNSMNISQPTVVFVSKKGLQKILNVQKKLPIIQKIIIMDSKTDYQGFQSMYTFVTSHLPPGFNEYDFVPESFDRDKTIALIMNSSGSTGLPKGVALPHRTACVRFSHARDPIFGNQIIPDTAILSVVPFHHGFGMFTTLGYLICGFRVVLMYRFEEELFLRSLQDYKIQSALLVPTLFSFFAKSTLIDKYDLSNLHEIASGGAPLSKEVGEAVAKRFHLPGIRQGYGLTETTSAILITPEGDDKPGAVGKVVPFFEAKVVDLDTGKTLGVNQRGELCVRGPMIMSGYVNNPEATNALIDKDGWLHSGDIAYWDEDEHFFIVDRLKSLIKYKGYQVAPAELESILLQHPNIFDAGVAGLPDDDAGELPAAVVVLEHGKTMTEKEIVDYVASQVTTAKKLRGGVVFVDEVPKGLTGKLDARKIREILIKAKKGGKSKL
Method in brief: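 Inhibition of purified Photinus luciferase is measured by luminescence. Substrate levels (D-luciferin, ATP) sit at their KM values. Each compound is tested in a concentration series.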

[3] = qHTS assay to identify small molecule agonists of the constitutive androstane receptor (CAR) signaling pathway - cell viability counter screen (AID 1224836); further: nearly all actives have a fitted effect of over 45% in size
Method in brief: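 23 h treatment, 37 C, 5% CO2. Cell line: HepG2 stably expressing hCAR with a CYP2B6-2.2kb construct. Co-treatment: PK11195, 0.75 uM final. Read-out: CellTiter-Fluor fluorescence intensity.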

[4] = qHTS assay to identify small molecule antagonists of the constitutive androstane receptor (CAR) signaling pathway - cell viability counter screen (AID 1224837); further: nearly all actives have a fitted effect of over 45% in size
Method in brief: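 Cells are seeded, rested 4 hr at 37 C/5% CO2, dosed with compound (15-point series) and 50 nM CITCO, incubated a further 23 hr, and then CellTiter-Fluor reagent is added before fluorescence is read. The line is HepG2 with stable hCAR and CYP2B6-2.2kb.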

[5] = target: Nuclear receptor subfamily 1 group I member 3 (Homo sapiens) (UniProt Q14994); test: qHTS assay to identify small molecule antagonists of the constitutive androstane receptor (CAR) signaling pathway (AID 1224838);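 further: HepG2 cells stably expressing hCAR with CYP2B6 luciferase reporter stimulated by CITCO; nearly all actives have a fitted effect of over 40% in size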
Sequence of Nuclear receptor subfamily 1 group I member 3 (Homo sapiens) (Q14994 whole entry, looked up): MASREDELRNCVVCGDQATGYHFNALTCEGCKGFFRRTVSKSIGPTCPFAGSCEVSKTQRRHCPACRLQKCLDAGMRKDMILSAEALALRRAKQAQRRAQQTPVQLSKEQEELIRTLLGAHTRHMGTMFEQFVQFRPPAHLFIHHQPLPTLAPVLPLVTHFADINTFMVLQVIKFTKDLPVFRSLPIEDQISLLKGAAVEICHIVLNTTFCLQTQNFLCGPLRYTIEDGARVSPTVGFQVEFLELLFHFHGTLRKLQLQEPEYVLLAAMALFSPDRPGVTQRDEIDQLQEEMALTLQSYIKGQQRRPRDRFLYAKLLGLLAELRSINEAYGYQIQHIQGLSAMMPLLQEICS
Method in brief: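 Luminescence from a CYP2B6-2.2kb promoter reporter in hCAR-expressing HepG2 cells reflects CAR signaling. Cells received compounds at 15 concentrations and 50 nM CITCO (final), then incubated 24 h at 37 C/5% CO2.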

[6] = target: Nuclear receptor subfamily 1 group I member 3 (Homo sapiens) (UniProt Q14994); test: qHTS assay to identify small molecule agonists of the constitutive androstane receptor (CAR) signaling pathway (AID 1224839); further: nearly all actives have a fitted effect of over 15% in size; further: potency means the concentration at half of the fitted maximal effect;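 on activation: HepG2 cells stably carrying human CAR and a CYP2B6 luciferase reporter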
Method in brief: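 Compounds tested at 15 concentrations on HepG2 cells stably harbouring hCAR and CYP2B6-2.2kb reporter constructs, co-treated with PK11195 (0.75 uM final), 24 h at 37 C; luminescent reporter signal quantified.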

[7] = qHTS assay to identify small molecule antagonists of the estrogen related receptor signaling pathway with the pleiotropic PPARgamma coactivator (PGC) from Tox21 10K library - cell viability counter screen (AID 1224840; active means well fitted cell-killing curve with a large enough effect in the repeat runs, not every such curve was filed as active; further: nearly all actives have a fitted effect of over 40% in size)
Method in brief: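 Cell viability is measured by CellTiter-Fluor fluorescence in PGC/ERR cells that receive compounds after a 6-hour attachment period and are then incubated 17.5 hours at 37 C.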

[8] = target: Thyrotropin receptor (Homo sapiens) (UniProt P16473); test: qHTS assay to identify small molecule agonists of the thyroid stimulating hormone receptor (TSHR) signaling pathway (AID 1224843; calls by dose curve; further: nearly all actives have a fitted effect of over 45% in size)
Sequence of Thyrotropin receptor (Homo sapiens) (P16473 whole entry, looked up): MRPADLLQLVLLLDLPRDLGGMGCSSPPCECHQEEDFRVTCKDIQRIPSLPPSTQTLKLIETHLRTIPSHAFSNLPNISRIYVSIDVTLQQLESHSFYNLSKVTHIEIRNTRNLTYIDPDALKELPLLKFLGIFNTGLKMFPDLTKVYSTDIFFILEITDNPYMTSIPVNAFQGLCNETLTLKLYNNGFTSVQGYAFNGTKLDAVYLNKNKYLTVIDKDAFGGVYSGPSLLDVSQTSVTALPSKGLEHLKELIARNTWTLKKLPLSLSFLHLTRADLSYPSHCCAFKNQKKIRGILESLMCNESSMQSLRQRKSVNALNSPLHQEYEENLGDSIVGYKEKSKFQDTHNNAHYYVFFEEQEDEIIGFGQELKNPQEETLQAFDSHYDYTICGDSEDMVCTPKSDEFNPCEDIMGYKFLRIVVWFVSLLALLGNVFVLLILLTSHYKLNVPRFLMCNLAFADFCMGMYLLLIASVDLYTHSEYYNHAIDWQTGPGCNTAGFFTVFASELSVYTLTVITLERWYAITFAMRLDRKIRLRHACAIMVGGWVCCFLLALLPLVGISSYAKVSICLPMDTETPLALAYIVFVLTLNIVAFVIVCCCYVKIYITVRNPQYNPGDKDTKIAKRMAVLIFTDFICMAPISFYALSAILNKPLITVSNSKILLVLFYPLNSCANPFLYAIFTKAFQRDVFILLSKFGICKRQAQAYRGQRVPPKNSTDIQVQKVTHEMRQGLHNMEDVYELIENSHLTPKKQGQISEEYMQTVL
Method in brief: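 A cell-based cAMP HTRF format was run in TSHR-transfected HEK293 cells, 800 per well. Treatment: 30 min, room temperature. Detection: 1 h with labelled cAMP and anti-cAMP cryptate. Concentration-response over 15 points, three replicates.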

[9] = qHTS assay to identify small molecule agonists of the hypoxia (HIF-1) signaling pathway - cell viability counter screen (AID 1224844; calls by dose curve; further: nearly all actives have a fitted effect of over 50% in size)
Method in brief: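 Viability counter screen: HRE-bla ME-180 cells plated 5 hrs before compound addition, treated 17 hrs at 37C and 5% CO2, then CellTiter-Glo added after the FRET reporter read; luminescence after 30 min.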

[10] = qHTS assay to identify small molecule agonists of H2AX (AID 1224845; active means well fitted activation curve with a large enough effect in the signal ratio in the repeat runs, not every such curve was filed as active; the % refers to the signal ratio)
Method in brief: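 Phospho-H2AX Ser139 measured by HTRF (ex 320 nm; em 665 and 620 nm) after 24 hr antibody incubation. Compounds, 15 concentrations, 0.76% DMSO, were applied to CHO-K1 cells for 3hr at 37C before lysis.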

[11] = qHTS assay to identify small molecule agonists of H2AX - cell viability counter screen (AID 1224847; calls by dose curve; further: top concentration of the series differs between compounds; nearly all actives have a fitted effect of over 30% in size)
Method in brief: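 Compounds tested at 15 concentrations were incubated 3 hr at 37C with wild-type CHO-K1 cells; cellular ATP-based luminescence (CellTiter-Glo) indicated viability.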

[12] = qHTS RealTime-Glo MT Cell Viability Assay in HepG2 cells - 24 hour (AID 1224867); further: nearly all actives have a fitted effect of over 50% in size
Method in brief: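 qHTS, HepG2, 600 cells/well, RealTime-Glo (NanoLuc + prosubstrate) added with cells; 5 h preincubation; DMSO compound addition; 37 C; luminescence at 0/8/16/24/32/40 h.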

[13] = qHTS RealTime-Glo MT Cell Viability Assay in HEK293 cells - 32 hour (AID 1224868); further: top concentration of the series differs between compounds; nearly all actives have a fitted effect of over 50% in size
Method in brief: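 Assay medium contained NanoLuc luciferase plus cell-permeant prosubstrate, added with HEK293 cells at 600 cells/well. After 5 h at 37 C/5% CO2 compounds were added; plates stayed at 37 C for 40 h with serial luminescence reads.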

[14] = A CellTox Green Cytotoxicity Assay to monitor cytotoxicity in HEK293 cells - 0 hour (AID 1224869); further: nearly all actives have a fitted effect of over 50% in size
Method in brief: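 Dead-cell fluorescence measured kinetically: asymmetric cyanine dye, HEK293, 600 cells/well, 5 h settle, 23 nL cpd/DMSO, 37 C, reads 0–40 h every 8 h.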

[15] = qHTS RealTime-Glo MT Cell Viability Assay in HepG2 cells - 40 hour (AID 1224870); further: nearly all actives have a fitted effect of over 50% in size
Method in brief: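 Real-time viability: cells seeded at 600 per well together with NanoLuc and cell-permeant prosubstrate, compounds added after 5 h incubation. Luminescence tracked at 0, 8, 16, 24, 32 and 40 h of exposure.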

[16] = qHTS assay to identify small molecule agonists of the hypoxia (HIF-1) signaling pathway (AID 1224846; active means well fitted activation curve with a large enough effect in the signal ratio in the repeat runs, not every such curve was filed as active; the % refers to the signal ratio)
Method in brief: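 Agonist mode reporter screen. ME-180 cells stably expressing bla under HRE control received test compounds in DMSO for 17 hrs (37C, 5% CO2), and beta-lactamase activity was then detected with the CCF4-AM FRET substrate.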

[17] = qHTS assay to identify small molecule antagonists of the estrogen related receptor signaling pathway with the pleiotropic PPARgamma coactivator (PGC) from Tox21 10K library (AID 1224841; call rule not given here)
Method in brief: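 Cells stably carrying the PGC/ERR reporter, seeded at 2,000 per well, received pin-transferred compounds 6 h post-plating. Exposure lasted 18 h at 37 C. Signal: One-Glo luminescence.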

[18] = qHTS assay to identify small molecule agonists of the estrogen related receptor signaling pathway with the pleiotropic PPARgamma coactivator (PGC) from Tox21 10K library (AID 1224842); further: nearly all actives have a fitted effect of over 15% in size
Method in brief: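 Luminescence from One-Glo (30 min, room temperature) measured after PGC/ERR cells had 18 h at 37 C with pinned compound (23 nL in DMSO). Cells had been seeded at 2,000 per well and pre-incubated 6 h.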

[19] = qHTS assay to identify small molecule antagonists of the estrogen related receptor (ERR) signaling pathway from Tox21 library (AID 1224848); further: nearly all actives have a fitted effect of over 50% in size; further: potency means the concentration at half of the fitted maximal effect
Method in brief: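 ERR cell line, 2,000 cells/well. 6 h settle, then compound (DMSO) added; 18 h at 37 C; ONE-Glo luminescence after 30 min RT.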

[20] = qHTS assay to identify small molecule agonists of the estrogen related receptor (ERR) signaling pathway from Tox21 library (AID 1224849; calls by dose curve; further: nearly all actives have a fitted effect of over 15% in size); conditions: ERR reporter cell line, ONE-Glo luciferase, 18 h; at 92.4 µM (top of the series) unless noted
Method in brief: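 Quantitative HTS in agonist format: NTP ERR cell line, compounds transferred in DMSO after 6 h plating, 18 h incubation at 37 C, ONE-Glo luminescence endpoint.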
On the % scale 0 is the no-effect control and ±100 the full control effect.

CCCCN(CCCC)CCCOC(=O)c1ccc(N)cc1
active: Potency [6] 26.6 µM
inactive: Potency [1] | Potency [2] | Potency [3] | Potency [4] | Potency [5] | Potency [7] | Potency [8] | Potency [9] | Potency [10] | Potency [11] | Potency [12] | Potency [13] | Potency [14] | Potency [15]

COCC(O)CO (stereo not given)
inactive: Potency [1] | Potency [2] | Potency [3] | Potency [4] | Potency [5] | Potency [6] | Potency [7] | Potency [8] | Potency [9] | Potency [10] | outcome [16] | Potency [11] | Potency [12] | Potency [13] | Potency [14] | Potency [15]

C[N+]1(C)CCC(=C(c2ccccc2)c2ccccc2)CC1
inactive: Potency [1] | Potency [2] | Potency [3] | Potency [4] | Potency [5] | Potency [6] | Potency [17] | Potency [18] | Potency [8] | Potency [9] | Potency [10] | Potency [11] | Potency [19] | activity change, positive = activation [20] -2% [at 42.5 µM] | Potency [12] | Potency [13] | Potency [14] | Potency [15]

CC(N)CN (stereo not given)
inactive: Potency [1] | Potency [2] | Potency [3] | Potency [4] | Potency [7] | Potency [8] | Potency [9] | Potency [10] | outcome [16] | Potency [11] | Potency [12] | Potency [13] | Potency [15]

CCCCCCCCCCCCCCCCBr
inactive: viability change, negative = cytotoxic [1] 0.749% [at 19 µM] | activity change, negative = inhibition [2] 1.26% [at 23.6 µM] | viability change, negative = cytotoxic [3] 0.618% [at 19 µM] | activity change, negative = cytotoxicity [4] -0.0926% [at 19 µM] | activation [6] -0.821% [at 19 µM] | viability change, negative = cytotoxic [7] 7.8% [at 19 µM] | activity, negative = inhibition [17] 36.1% [at 19 µM] | activation [18] 1.63% [at 19 µM] | activation [8] -0.411% [at 19 µM] | activity change, negative = cytotoxicity [9] -1.79% [at 15.8 µM] | activation (H2AX phosphorylation) [10] -0.41% [at 31.6 µM] | activation [16] 0.309% [at 15.8 µM] | activity change, negative = cytotoxicity [11] 2.27% [at 31.6 µM] | activity, negative = inhibition [19] 8.88% [at 19 µM] | activity change, positive = activation [20] 4.62% [at 19 µM] | activity change, negative = cytotoxicity [12] 2.08% [at 15.8 µM] | activity change, negative = cytotoxic [13] 4.73% [at 15.8 µM] | cytotoxicity [14] -1.2% [at 15.8 µM] | activity change, negative = cytotoxic [15] 2.22% [at 15.8 µM]

ON(Cc1ccccc1)Cc1ccccc1
inactive: Potency [1] | Potency [2] | Potency [3] | Potency [4] | Potency [5] | Potency [7] | Potency [8] | Potency [9] | Potency [10] | outcome [16] | Potency [11] | Potency [12] | Potency [13] | Potency [14] | Potency [15]

C[C@]12CCC(=O)C=C1C=C[C@@H]1[C@@H]2CC[C@@]2(C)[C@H]1CC[C@@]21CCC(=O)O1
active: Potency [19] 23.7 µM
inactive: Potency [1] | Potency [2] | Potency [3] | Potency [4] | Potency [6] | Potency [7] | Potency [17] | Potency [18] | Potency [8] | Potency [9] | Potency [10] | outcome [16] | Potency [11] | activity change, positive = activation [20] -28.3% [at 42.5 µM] | Potency [12] | Potency [13] | Potency [14] | Potency [15]

From PubChem BioAssay (Tox21)
